Data as given in PubChem BioAssay AID1159580 (chemical genetic matrix, 2015).
In all, about 5,500 compounds went through this assay and about 2,000 (36%) were called active. Inconclusive results (about 18%) are left out. Cut-off read from the data, not from the text of the source: active = normalized growth mostly below about 0.91 (no sharp cut-off); inconclusive = no clear call, values can overlap the other calls; inactive = mostly above about 0.92. This is one part of the list.

Assay: chemical genetic growth profiling, strain panel (AID 1159580);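 note: tested at 20 µM; growth read once vehicle control cultures reached saturation at 30 °C; 1 = growth at the plate median or of vehicle wells; lower values mean less growth of the strain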
Settings: growth OD
[1] = S. cerevisiae deletion strains, locus YAR019C, strain CDC15, active compounds read low
[2] = S. cerevisiae deletion strains, locus YBL105C, strain PKC1, active compounds read low
[3] = S. cerevisiae deletion strains, locus YBR135W, strain CKS1, active compounds read low
[4] = S. cerevisiae deletion strains, locus YBR136W, strain MEC1, active compounds read low
[5] = S. cerevisiae deletion strains, locus YBR160W, strain CDC28, active compounds read low
[6] = S. cerevisiae deletion strains, locus YDL017W, strain CDC7, active compounds read low
[7] = S. cerevisiae deletion strains, locus YDL028C, strain MPS1, active compounds read low
[8] = S. cerevisiae deletion strains, locus YDL101C, strain DUN1, active compounds read low
[9] = S. cerevisiae deletion strains, locus YDL108W, strain KIN28, active compounds read low
[10] = S. cerevisiae deletion strains, locus YDL132W, strain cdc53, active compounds read low
[11] = S. cerevisiae deletion strains, locus YDL214C, strain PRR2, active compounds read low
[12] = S. cerevisiae deletion strains, locus YDR052C, strain DBF4, active compounds read low
[13] = S. cerevisiae deletion strains, locus YDR054C, strain cdc34, active compounds read low
[14] = S. cerevisiae deletion strains, locus YDR226W, strain ADK1, active compounds read low
[15] = S. cerevisiae deletion strains, locus YDR477W, strain SNF1, active compounds read low
[16] = S. cerevisiae deletion strains, locus YER123W, strain YCK3, active compounds read low
[17] = S. cerevisiae deletion strains, locus YER133W, strain GLC7, active compounds read low
[18] = S. cerevisiae deletion strains, locus YFL009W, strain cdc4, active compounds read low
[19] = S. cerevisiae deletion strains, locus YFL029C, strain CAK1, active compounds read low
[20] = S. cerevisiae deletion strains, locus YFR003C, strain YPI1, active compounds read low
[21] = S. cerevisiae deletion strains, locus YFR019W, strain FAB1, active compounds read low
[22] = S. cerevisiae deletion strains, locus YFR028C, strain CDC14, active compounds read low
[23] = S. cerevisiae deletion strains, locus YGR040W, strain KSS1, active compounds read low
[24] = S. cerevisiae deletion strains, locus YGR052W, strain FMP48, active compounds read low
[25] = S. cerevisiae deletion strains, locus YGR092W, strain DBF2, active compounds read low
[26] = S. cerevisiae deletion strains, locus YHR030C, strain SLT2, active compounds read low
[27] = S. cerevisiae deletion strains, locus YHR079C, strain IRE1, active compounds read low
[28] = S. cerevisiae deletion strains, locus YHR082C, strain KSP1, active compounds read low
[29] = S. cerevisiae deletion strains, locus YHR205W, strain SCH9, active compounds read low
[30] = S. cerevisiae deletion strains, locus YIL147C, strain SLN1, active compounds read low
[31] = S. cerevisiae deletion strains, locus YJL095W, strain BCK1, active compounds read low
[32] = S. cerevisiae deletion strains, locus YJL128C, strain PBS2, active compounds read low
[33] = S. cerevisiae deletion strains, locus YJL157C, strain FAR1, active compounds read low
[34] = S. cerevisiae deletion strains, locus YJR016C, strain ILV3, active compounds read low
[35] = S. cerevisiae deletion strains, locus YJR066W, strain TOR1 (second series), active compounds read low
[36] = S. cerevisiae deletion strains, locus YJR066W, strain TOR1, active compounds read low
[37] = S. cerevisiae deletion strains, locus YKL048C, strain ELM1, active compounds read low
[38] = S. cerevisiae deletion strains, locus YKL067W, strain YNK1, active compounds read low
[39] = S. cerevisiae deletion strains, locus YKL101W, strain HSL1, active compounds read low
[40] = S. cerevisiae deletion strains, locus YKL193C, strain SDS22, active compounds read low
[41] = S. cerevisiae deletion strains, locus YKL203C, strain TOR2, active compounds read low
[42] = S. cerevisiae deletion strains, locus YLR113W, strain HOG1, active compounds read low
[43] = S. cerevisiae deletion strains, locus YLR133W, strain CKI1, active compounds read low
[44] = S. cerevisiae deletion strains, locus YLR403W, strain SFP1, active compounds read low
[45] = S. cerevisiae deletion strains, locus YML070W, strain DAK1, active compounds read low
[46] = S. cerevisiae deletion strains, locus YMR001C, strain CDC5, active compounds read low
[47] = S. cerevisiae deletion strains, locus YMR205C, strain PFK2 (second series), active compounds read low
[48] = S. cerevisiae deletion strains, locus YMR277W, strain FCP1, active compounds read low
[49] = S. cerevisiae deletion strains, locus YNL006W, strain LST8, active compounds read low
[50] = S. cerevisiae deletion strains, locus YNL020C, strain ARK1, active compounds read low
[51] = S. cerevisiae deletion strains, locus YNL161W, strain CBK1, active compounds read low
[52] = S. cerevisiae deletion strains, locus YNL183C, strain NPR1, active compounds read low
[53] = S. cerevisiae deletion strains, locus YNL207W, strain RIO2, active compounds read low
[54] = S. cerevisiae deletion strains, locus YNL222W, strain SSU72, active compounds read low
[55] = S. cerevisiae deletion strains, locus YNL307C, strain MCK1 (second series), active compounds read low
[56] = S. cerevisiae deletion strains, locus YOL078W, strain AVO1, active compounds read low
[57] = S. cerevisiae deletion strains, locus YOL136C, strain PFK27, active compounds read low
[58] = S. cerevisiae deletion strains, locus YOR061W, strain CKA2, active compounds read low
[59] = S. cerevisiae deletion strains, locus YOR119C, strain RIO1, active compounds read low
[60] = S. cerevisiae deletion strains, locus YOR231W, strain MKK1, active compounds read low
[61] = S. cerevisiae deletion strains, locus YOR329C, strain SCD5, active compounds read low
[62] = S. cerevisiae deletion strains, locus YPL031C, strain PHO85, active compounds read low
[63] = S. cerevisiae deletion strains, locus YPL153C, strain RAD53, active compounds read low
[64] = S. cerevisiae deletion strains, locus YPL204W, strain HRR25, active compounds read low
[65] = S. cerevisiae deletion strains, locus YPL209C, strain IPL1, active compounds read low
[66] = S. cerevisiae deletion strains, locus YPL256C, strain CLN2, active compounds read low
[67] = S. cerevisiae deletion strains, locus YPR025C, strain CCL1, active compounds read low
[68] = S. cerevisiae deletion strains, locus YPR106W, strain ISR1, active compounds read low
[69] = S. cerevisiae deletion strains, locus YPR111W, strain DBF20, active compounds read low
[70] = S. cerevisiae deletion strains, strain NNK1, active compounds read low
[71] = S. cerevisiae deletion strains, strain TSCII, active compounds read low

Measured: normalized growth

N#CC(C#N)=C(SCc1c(Cl)cccc1Cl)SCc1c(Cl)cccc1Cl
inactive: [1] 0.997 | [2] 0.981 | [3] 0.992 | [4] 0.988 | [5] 0.996 | [6] 0.989 | [7] 0.993 | [8] 0.988 | [9] 0.989 | [10] 0.984 | [11] 0.996 | [12] 0.99 | [13] 0.977 | [14] 0.981 | [15] 0.993 | [16] 0.999 | [17] 0.995 | [18] 0.981 | [19] 0.986 | [20] 0.99 | [21] 0.979 | [22] 0.993 | [23] 0.993 | [24] 1.03 | [25] 0.982 | [26] 0.925 | [27] 0.93 | [28] 1.11 | [29] 0.859 | [30] 0.992 | [31] 0.969 | [32] 0.993 | [33] 0.989 | [34] 0.991 | [35] 1 | [36] 1.09 | [37] 0.954 | [38] 0.995 | [39] 0.981 | [40] 0.987 | [41] 1.08 | [42] 0.95 | [43] 0.991 | [44] 0.937 | [45] 0.998 | [46] 0.985 | [47] 0.996 | [48] 0.994 | [49] 0.997 | [50] 0.987 | [51] 0.983 | [52] 1.1 | [53] 0.987 | [54] 0.987 | [55] 0.989 | [56] 0.993 | [57] 0.988 | [58] 0.995 | [59] 1.08 | [60] 1.01 | [61] 0.986 | [62] 0.989 | [63] 1.01 | [64] 1 | [65] 0.987 | [66] 0.946 | [67] 0.996 | [68] 0.998 | [69] 0.988 | [70] 0.996 | [71] 0.993

Nc1ccccc1SCc1c(Cl)cccc1Cl
active: [26] 0.695 | [42] 0.696
inactive: [1] 0.949 | [2] 0.947 | [3] 0.957 | [4] 0.945 | [5] 0.953 | [6] 0.952 | [7] 0.947 | [8] 0.953 | [9] 0.954 | [10] 0.94 | [11] 0.889 | [12] 0.962 | [13] 0.943 | [14] 0.969 | [15] 0.859 | [16] 0.795 | [17] 0.821 | [18] 0.946 | [19] 0.949 | [20] 0.944 | [21] 0.841 | [22] 0.948 | [23] 0.853 | [24] 0.787 | [25] 0.775 | [27] 0.843 | [28] 0.835 | [29] 0.68 | [30] 0.952 | [31] 0.617 | [32] 0.914 | [33] 0.885 | [34] 0.956 | [35] 0.813 | [36] 0.767 | [37] 0.939 | [38] 0.87 | [39] 0.87 | [40] 0.952 | [41] 0.907 | [43] 0.91 | [44] 0.795 | [45] 0.831 | [46] 0.945 | [47] 0.885 | [48] 0.951 | [49] 0.959 | [50] 0.891 | [51] 0.955 | [52] 0.79 | [53] 0.948 | [54] 0.951 | [55] 0.825 | [56] 0.943 | [57] 0.853 | [58] 0.843 | [59] 0.905 | [60] 0.751 | [61] 0.95 | [62] 0.841 | [63] 0.85 | [64] 0.857 | [65] 0.949 | [66] 0.917 | [67] 0.95 | [68] 0.95 | [69] 0.935 | [70] 0.944 | [71] 0.952

Clc1cccc(Cl)c1CSC1=NCCCN1C1CCCCC1
inactive: S. cerevisiae deletion strains, locus YAL013W, strain DEP1, active compounds read low 0.999 | S. cerevisiae deletion strains, locus YBR229C, strain ROT2, active compounds read low 1 | [8] 1 | S. cerevisiae deletion strains, locus YDR150W, strain NUM1, active compounds read low 0.993 | S. cerevisiae deletion strains, locus YEL061C, strain CIN8, active compounds read low 0.973 | S. cerevisiae deletion strains, locus YGR078C, strain PAC10, active compounds read low 1 | S. cerevisiae deletion strains, locus YGR229C, strain SMI1, active compounds read low 1 | [26] 0.967 | S. cerevisiae deletion strains, locus YHR087W, strain rtc3, active compounds read low 1.01 | S. cerevisiae deletion strains, locus YJL187C, strain SWE1, active compounds read low 1.01 | S. cerevisiae deletion strains, locus YJR043C, strain POL32, active compounds read low 1 | S. cerevisiae deletion strains, locus YJR075W, strain HOC1, active compounds read low 1.03 | S. cerevisiae deletion strains, locus YLR039C, strain RIC1, active compounds read low 1 | S. cerevisiae deletion strains, locus YLR058C, strain SHM2 (second series), active compounds read low 0.993 | S. cerevisiae deletion strains, locus YLR085C, strain ARP6, active compounds read low 0.987 | S. cerevisiae deletion strains, locus YLR262C, strain YPT6, active compounds read low 1.01 | S. cerevisiae deletion strains, locus YML094W, strain GIM5, active compounds read low 0.988 | S. cerevisiae deletion strains, locus YMR219W, strain ESC1, active compounds read low 0.994 | S. cerevisiae deletion strains, locus YMR263W, strain SAP30, active compounds read low 1.01 | S. cerevisiae deletion strains, locus YNL153C, strain GIM3, active compounds read low 0.985 | S. cerevisiae deletion strains, locus YNL298W, strain CLA4 (second series), active compounds read low 0.998 | S. cerevisiae deletion strains, locus YNL322C, strain KRE1, active compounds read low 1 | S. cerevisiae deletion strains, locus YNR030W, strain Alg12, active compounds read low 0.975 | S. cerevisiae deletion strains, locus YOL006C, strain TOP1, active compounds read low 0.986 | S. cerevisiae deletion strains, locus YPL055C, strain LGE1, active compounds read low 1.05 | S. cerevisiae deletion strains, locus YPL241C, strain CIN2, active compounds read low 0.992 | S. cerevisiae deletion strains, locus YPR135W, strain CTF4, active compounds read low 1.09 | S. cerevisiae strains, strain wild type, active compounds read low 1
